Screens: PubChem, National Center for Advancing Translational Sciences (NCATS)
BRCA1 expr up: BRCA1 expression activation; hit rate 1.1% among 380,000; Potency, µM (series often up to 46.1 µM), inactives show at the top dose activation, hits mostly activators; AID 624202; MCF7-BRCA1-FFLuc reporter, luminescence, 48 h; response scale: scaled: vehicle 0%, 10 µM genistein 100%; also: nearly all actives have a fitted effect of over 80% in size
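MCF7 cells carrying a BRCA1-firefly luciferase reporter (2000 cells/well, phenol-red free MEM) were attached for 2 h at 37 °C, then given compounds for 48 h. Luminescence was read 15 min after luciferase reagent; activity normalized to genistein (10 microM) and DMSO.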
HEK293 tox: cytotoxicity counter-screen for GLP-1 receptor inverse agonists | HEK293 cAMP-luciferase reporter cells, luminescence, 24 h | Potency, µM (highest dose often 38.3 µM), without a hit: at the top dose activity change, negative = inhibition, usual class: inhibitors | hit rate 0.13% among 410,000;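 also: loss of luciferase light is scored as toxicity; % is scaled to controls: 0 for no effect and ±100 for the full control effect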
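Here, cytotoxicity is scored as loss of luminescence. The MLSMR collection was tested on cells seeded in medium containing 10% Nu serum, with a 24 hr compound exposure preceded by 12 hours of culture.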
GLP-1R inv ag: acts as inverse agonist at human GLP-1 receptor; P43220; HEK293 GLP-1R CRE-luciferase, luminescence, 24 h; GLP-1R form is constitutively active; Potency, µM (series often up to 38.3 µM), for inactives: at the top dose activity change, negative = inhibition, hits mostly inhibitors; hit rate 1.6% among 410,000; also: % is scaled to controls: 0 for no effect and ±100 for the full control effect; nearly all actives have a fitted effect of over 55% in size
Target sequence (P43220 whole entry, looked up): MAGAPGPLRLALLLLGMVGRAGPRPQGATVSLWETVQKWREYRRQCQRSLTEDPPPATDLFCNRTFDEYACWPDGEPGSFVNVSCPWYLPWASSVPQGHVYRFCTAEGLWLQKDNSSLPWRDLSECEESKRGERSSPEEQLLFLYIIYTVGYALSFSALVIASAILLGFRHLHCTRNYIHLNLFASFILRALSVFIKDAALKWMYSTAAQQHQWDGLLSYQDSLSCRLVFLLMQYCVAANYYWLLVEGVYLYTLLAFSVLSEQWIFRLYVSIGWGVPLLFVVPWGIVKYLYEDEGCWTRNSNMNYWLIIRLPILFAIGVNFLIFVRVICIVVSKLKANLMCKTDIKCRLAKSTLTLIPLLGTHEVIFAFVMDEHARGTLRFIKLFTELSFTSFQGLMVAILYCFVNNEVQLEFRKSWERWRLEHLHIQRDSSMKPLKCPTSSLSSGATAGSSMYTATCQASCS
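Readout was luciferase luminescence, measured 12 min after detection reagent at room temperature. Beforehand, GLP-1R reporter HEK293 cells had sat 12 h, then received compounds for 24 hr at 37 deg C.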
GLP-1R agonist: GLP-1 receptor (human) agonism. hit rate 0.007% among 380,000. Potency, µM (series often up to 45.6 µM), for inactives: top-dose activation, hits mostly activators. P43220. HEK293 GLP-1R CRE-luciferase, luminescence, 4-6 h; cells express a hypersensitive GLP-1R form; also: % of control where 0% means no effect
Starred values were filed as active, the others as inactive; ? = inconclusive; nt = no result shown. The list is not random: actives were taken first. Their share in the collection is about 2.6%. Calls follow the shape of the dose curve; as a rule, active = well fitted curve in the direction sought with a large enough effect; inconclusive = small, poorly fitted or top-dose-only effect, or another doubt; inactive = no such curve, though single readings can be large; an effect the other way counts as inactive or inconclusive. Potency is read from the fitted curve at half-maximal effect.

SMILES	BRCA1 expr up	HEK293 tox	GLP-1R inv ag	GLP-1R agonist
Cc1ccc(/C=C/C(=O)Nc2ncc(C)s2)o1	3.2µM*	17%	27%	1%
N/C(=N\OC(=O)c1ccccc1)c1ccccn1	-54%	-13%	?	-8%
CC(C)(C)NS(=O)(=O)c1ccc2[nH]c3c(c2c1)CCCCC3	-18%	1%	?	7%
CCOC(=O)c1ccc2[nH]c3c(c2c1)CCCC3C(=O)OCC (centres undefined)	-1%	-9%	5µM*	20%
CCOc1ccc(NC(=O)NCC2CCN(c3ccc(OC)cc3)C2)cc1 (centres undefined)	13%	-7%	-19%	-9%
O=C1N[C@@H](Cc2ccccc2)C(=O)N2[C@H]1C[C@]1([C@]34C[C@H]5C(=O)N[C@@H](Cc6ccccc6)C(=O)N5[C@H]3N(S(=O)(=O)c3ccccc3)c3ccccc34)c3ccccc3N(S(=O)(=O)c3ccccc3)[C@H]21	-6%	-23%	8%	-5%
COc1ccc(C(CNC(=O)c2cccc(NS(=O)(=O)c3ccc(C)c(F)c3)c2)N(C)C)cc1 (centres undefined)	-7%	-18%	11µM*	10%
COc1ccc(NC(=O)/C(Cl)=C(/Cl)S(=O)Cc2ccccc2Cl)cn1 (centres undefined)	-93%	4µM*	?	-8%
O=C(C1CCN(CCc2ccccc2)CC1)N1CCOCC1	-3%	-3%	-11%	2%
O=C(Nc1ccc([N+](=O)[O-])cc1)c1ccccc1F	4.5µM*	9%	7%	-3%
Cc1ccc(NC(=O)c2cc(-c3ccccc3)nn2-c2ccccc2)cc1	-66%	7%	-7%	-7%
COCCNC(=O)CN(c1cc(C(F)(F)F)ccc1Cl)S(C)(=O)=O	14%	4%	2%	-5%
O=C(c1ccc(OC2CCN(CCc3ccccc3)CC2)cc1)N1CCCCC1CCCO (centres undefined)	-1%	-10%	11µM*	-5%
CCNC(=S)N/N=C(\C)c1cccc(C(F)(F)F)c1	-3%	4.5µM*	4.5µM*	16%
Cc1cc(C(=O)Nc2cccc(C(=O)O)c2)oc1C	?	-1%	1.3µM*	-32%
CCOC(=O)c1cc(-c2ccccc2)n(CCCC(=O)Nc2ccc(CC)cc2)c1C	nt	-17%	10µM*	nt
CN(Cc1cc(-c2ccccc2)on1)C(=O)c1cc(COc2c(F)cccc2F)on1	11µM*	-4%	?	19%
COC(=O)c1ccc(NC(=O)Cn2nnc3ccccc32)cc1	10µM*	4%	-21%	9%
CC(C)(C)Cc1c(-c2ccc(Cl)cc2)nc2ccc(Br)cn12	-28%	?	10µM*	-3%
CC(=O)c1ccc(-c2ccc([C@H]3[C@@H]4C=CCC[C@@]4(C)C(=O)N3Cc3ccccc3)c(F)c2)cc1	-69%	-5%	11µM*	-6%
COc1ccc(Nc2c3c(nc4nncn24)CCC3)cc1Cl	nt	-25%	?	nt
CCOC(=O)/C(=N/Nc1ccc(OC)cc1)N1CCCc2ccccc21	-18%	0%	4.5µM*	-7%
O=C(NCCCCc1ccccc1)c1cccc(Br)c1	39%	7%	?	-5%
Nc1ccc(/C=C/c2cccc3cccnc23)cc1	10%	nt	nt	nt
CN(CC(=O)Nc1cccc(F)c1)C(=O)c1ccccc1Cc1ccccc1	-24%	-24%	13µM*	-1%
SMILES	BRCA1 expr up	HEK293 tox	GLP-1R inv ag	GLP-1R agonist
O=C(c1cnn(-c2ccc(F)cc2)c1-n1cccc1)N1CCN(c2cccc(Cl)c2)CC1	-3%	5%	11%	-4%
Cc1cccc(N2CCN(S(=O)(=O)c3csc(C(N)=O)c3)CC2)c1C	nt	-13%	?	nt
O=C(CCS(=O)(=O)c1ccccc1)Nc1ccc2c(c1)OCO2	7.9µM*	-5%	4%	4%
Cc1ccc(CSCCC(=O)NCc2ccc(F)cc2Cl)cc1	nt	4%	?	nt
CC(C)c1ccc(NC(=O)CSC2=Nc3ccccc3C3=NC(CC(=O)NCc4ccc(F)cc4)C(=O)N23)cc1 (centres undefined)	nt	4%	1%	nt
CCOC1=C2CN(S(=O)(=O)c3ccc(C)cc3)[C@H](c3ccccc3)C[C@@H]2N(S(=O)(=O)c2ccc(C)cc2)[C@H](c2cccc(C)c2)C1	0%	3%	22%	2%
CC(C)(C)[C@@H]1CCC(=O)N(CC[C@H](Sc2ccccc2)c2ccccc2)CC1	-29%	?	4.5µM*	2%
CCCCc1ccc(NC(=O)CC(C)=O)cc1	45%	?	-2%	-10%
COc1ccccc1N1CCN(C(=O)c2ccc(Nc3nc4ccccc4n4nnnc34)cc2)CC1	nt	-18%	-27%	nt
CN=C(NC)NCc1ccccc1	nt	nt	nt	0%
